In PubChem BioAssay (EPA / NIEHS):
Activity calls are given as the source filed them. Rule for the calls: active = hit-call score of the fitted dose curve at least 0.9, where 1 is the maximum; inactive = score below 0.9.

Columns and labels:
[1] = ATG_GLI_CIS: Attagene CIS-FACTORIAL HepG2 Assay for human Zinc Finger Protein GLI1 (AID 2282945); details: HepG2, Attagene cis-factorial reporter mRNA, GLI element; actives raise or lower the signal
Summary of the method: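 HepG2 cells transiently transfected with cis-promoter multiplexed reporter units report endogenous transcription factor activity. After 24 h chemical exposure, reporter mRNA was quantified by RT-PCR, 6-FAM labelling, HpaI digestion and capillary electrophoresis, with bidirectional fitting against DMSO.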

[2] = target: Bile acid receptor (Homo sapiens) (UniProt Q96RI1); assay: ATG_IR1_CIS: Attagene CIS-FACTORIAL HepG2 Assay for human Nuclear Receptor Subfamily 1 Group H Member 4 (NR1H4), IR1 submotif (AID 2282946); details: IR1 reporter transcription, actives raise or lower the signal
Summary of the method: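 Transient MRTU transfection, HepG2; 24 h dosing; RNA → RT-PCR → 6-FAM primer extension → HpaI digest → capillary electrophoresis fluorescence. Gain/loss of signal fitted relative to DMSO.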

[3] = ATG_GRE_CIS: Attagene CIS-FACTORIAL HepG2 Assay for human Glucocorticoid Response Elements (GRE) (AID 2282947); details: HepG2 GRE cis-reporter, Attagene multiplex mRNA; actives raise or lower the signal
Summary of the method: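 HepG2 cells transiently transfected with multiple cis-promoter reporter units measure endogenous TF activity; 24 h compound exposure. Reporter mRNA quantified by RT-PCR, FAM labelling, HpaI digestion and capillary electrophoresis; bidirectional fit vs DMSO baseline.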

[4] = ATG_M_32_CIS: Attagene CIS-FACTORIAL HepG2 Assay for M32 Transcription Factor (Internal Marker) (AID 2282949); details: HepG2 Attagene cis-factorial M32 reporter, mRNA; actives raise or lower the signal;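 note: background control marker of the multiplexed CIS panel rather than a real target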
Summary of the method: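 Following 24 h chemical exposure of HepG2 cells transiently expressing cis-promoter reporter constructs, reporter transcript levels were determined by RT-PCR with fluorescent labelling and capillary electrophoresis, then fitted bidirectionally against DMSO.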

[5] = ATG_M_06_CIS: Attagene CIS-FACTORIAL HepG2 Assay for M06 Transcription Factor (Internal Marker) (AID 2282950); details: HepG2 Attagene CIS-FACTORIAL M06 internal marker reporter; actives raise or lower the signal
Summary of the method: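 HepG2 cells transiently transfected with cis-regulated multiple reporter transcription units were exposed to chemical for 24 h; reporter mRNA was quantified by RT-PCR, 6-FAM primer labelling, HpaI digestion and capillary electrophoresis, fitted bidirectionally against DMSO.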

[6] = target: Hypoxia-inducible factor 1-alpha (Homo sapiens) (UniProt Q16665); assay: ATG_HIF1a_CIS: Attagene CIS-FACTORIAL HepG2 Assay for human Hypoxia Inducible Factor 1 (HIF1A) (AID 2282951); details: HepG2 Attagene cis-factorial HIF1a reporter transcription; actives raise or lower the signal
Summary of the method: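 Fluorescence intensity of capillary-separated, 6-FAM-labelled reporter amplicons gives mRNA induction in HepG2 cells carrying transfected cis-promoter reporter units; cells exposed 24 h, responses fitted up or down from DMSO.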

[7] = target: Hepatocyte nuclear factor 6 (Homo sapiens) (UniProt Q9UBC0); assay: ATG_HNF6_CIS: Attagene CIS-FACTORIAL HepG2 Assay for human Hepatocyte Nuclear Factor 6 (HNF6) (AID 2282952); details: HepG2 Attagene cis-factorial HNF6 reporter transcription; actives raise or lower the signal
Summary of the method: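 HepG2 cells transiently transfected with cis-element-driven multiplexed reporter units measuring endogenous transcription factor activity. After 24 h exposure, reporter mRNA quantified by RT-PCR, FAM-labelled fragments and capillary electrophoresis; bidirectional fitting versus DMSO.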

[8] = target: Heat shock factor protein 1 (Homo sapiens) (UniProt Q00613); assay: ATG_HSE_CIS: Attagene CIS-FACTORIAL HepG2 Assay for human Heat Shock Transcription Factor 1 (HSE) (AID 2282953); details: HepG2 HSE cis-reporter, Attagene RNA transcription; actives raise or lower the signal
Summary of the method: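 HepG2 cells transiently transfected with multiple reporter transcription units under cis-regulatory promoter control, measuring endogenous transcription factor activity. After 24 h chemical exposure, reporter mRNA quantified by RT-PCR, fluorescent labelling, HpaI digestion and capillary electrophoresis; bidirectional fit versus DMSO.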

[9] = ATG_MRE_CIS: Attagene CIS-FACTORIAL HepG2 Assay for human Metal Responsive Element (MRE) (AID 2282954); details: HepG2 MRE cis-reporter transcription, Attagene multiplex; actives raise or lower the signal
Summary of the method: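 HepG2 cells transiently transfected with multiple cis-element reporter units measure endogenous MTF1-driven transcription. After 24 h compound exposure, reporter mRNA is quantified by RT-PCR with 6-FAM labelling, HpaI digestion and capillary electrophoresis; bidirectional fits versus DMSO.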

[10] = ATG_ISRE_CIS: Attagene CIS-FACTORIAL HepG2 Assay for human Interferon Regulatory Factor 1 (IRF1) binding to an Interferon-Stimulated Response Element (ISRE) (AID 2282948); details: HepG2 ISRE cis-reporter (Attagene), mRNA transcription readout; actives raise or lower the signal
Summary of the method: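 Cell-based cis-reporter assay; HepG2; 24 h exposure; reporter mRNA by RT-PCR plus capillary electrophoresis fluorescence; activity in either direction scored relative to DMSO.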

Sequence of Hypoxia-inducible factor 1-alpha (Homo sapiens) (Q16665 whole entry, looked up): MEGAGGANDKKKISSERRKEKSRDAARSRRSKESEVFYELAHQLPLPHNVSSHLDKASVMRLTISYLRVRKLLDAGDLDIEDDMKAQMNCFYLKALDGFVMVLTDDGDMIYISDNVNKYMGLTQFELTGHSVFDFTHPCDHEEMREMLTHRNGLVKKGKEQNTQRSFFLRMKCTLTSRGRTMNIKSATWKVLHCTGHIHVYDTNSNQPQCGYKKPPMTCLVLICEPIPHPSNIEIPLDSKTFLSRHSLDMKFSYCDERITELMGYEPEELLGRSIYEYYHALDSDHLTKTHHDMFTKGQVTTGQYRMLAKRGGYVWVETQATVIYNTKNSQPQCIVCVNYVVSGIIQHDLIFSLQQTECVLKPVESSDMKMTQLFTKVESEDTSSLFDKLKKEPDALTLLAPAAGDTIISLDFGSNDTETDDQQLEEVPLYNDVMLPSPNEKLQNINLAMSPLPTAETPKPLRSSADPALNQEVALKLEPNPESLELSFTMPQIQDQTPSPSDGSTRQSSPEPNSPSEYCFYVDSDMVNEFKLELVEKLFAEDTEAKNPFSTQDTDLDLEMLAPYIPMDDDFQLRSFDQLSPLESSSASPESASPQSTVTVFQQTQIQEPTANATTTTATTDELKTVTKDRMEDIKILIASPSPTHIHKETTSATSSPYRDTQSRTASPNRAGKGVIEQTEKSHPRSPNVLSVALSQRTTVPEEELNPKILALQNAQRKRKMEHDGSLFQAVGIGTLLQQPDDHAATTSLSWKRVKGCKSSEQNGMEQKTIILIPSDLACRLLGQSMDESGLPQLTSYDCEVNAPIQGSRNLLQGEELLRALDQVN
Sequence of Heat shock factor protein 1 (Homo sapiens) (Q00613 whole entry, looked up): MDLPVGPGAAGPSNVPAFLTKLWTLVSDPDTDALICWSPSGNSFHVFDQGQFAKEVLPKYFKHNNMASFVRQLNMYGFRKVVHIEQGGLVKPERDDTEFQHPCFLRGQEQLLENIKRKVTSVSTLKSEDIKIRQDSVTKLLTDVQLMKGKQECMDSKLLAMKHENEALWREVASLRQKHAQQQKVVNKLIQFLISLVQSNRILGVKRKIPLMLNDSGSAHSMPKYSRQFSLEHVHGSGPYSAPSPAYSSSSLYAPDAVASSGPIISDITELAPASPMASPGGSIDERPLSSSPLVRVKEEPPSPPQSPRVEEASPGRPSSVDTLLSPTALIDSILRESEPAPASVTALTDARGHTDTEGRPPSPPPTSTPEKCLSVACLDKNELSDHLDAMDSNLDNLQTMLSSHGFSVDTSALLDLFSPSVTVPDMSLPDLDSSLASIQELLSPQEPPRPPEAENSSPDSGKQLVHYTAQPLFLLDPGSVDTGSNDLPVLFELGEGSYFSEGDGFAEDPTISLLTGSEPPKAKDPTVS
Sequence of Bile acid receptor (Homo sapiens) (Q96RI1 whole entry, looked up): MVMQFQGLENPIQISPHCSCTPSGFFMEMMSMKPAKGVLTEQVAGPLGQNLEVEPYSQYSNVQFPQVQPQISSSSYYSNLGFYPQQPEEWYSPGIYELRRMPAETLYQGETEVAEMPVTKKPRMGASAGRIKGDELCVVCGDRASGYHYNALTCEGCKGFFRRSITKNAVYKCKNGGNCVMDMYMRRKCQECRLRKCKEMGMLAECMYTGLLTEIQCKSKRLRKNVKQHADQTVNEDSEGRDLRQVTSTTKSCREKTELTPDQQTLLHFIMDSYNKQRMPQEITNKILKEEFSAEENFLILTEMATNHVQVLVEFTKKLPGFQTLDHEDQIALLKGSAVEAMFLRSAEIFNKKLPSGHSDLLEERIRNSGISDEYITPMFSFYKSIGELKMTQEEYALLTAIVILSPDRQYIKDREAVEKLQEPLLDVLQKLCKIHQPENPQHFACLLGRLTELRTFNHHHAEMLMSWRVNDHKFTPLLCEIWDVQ
Sequence of Hepatocyte nuclear factor 6 (Homo sapiens) (Q9UBC0 whole entry, looked up, the tested form may be a part): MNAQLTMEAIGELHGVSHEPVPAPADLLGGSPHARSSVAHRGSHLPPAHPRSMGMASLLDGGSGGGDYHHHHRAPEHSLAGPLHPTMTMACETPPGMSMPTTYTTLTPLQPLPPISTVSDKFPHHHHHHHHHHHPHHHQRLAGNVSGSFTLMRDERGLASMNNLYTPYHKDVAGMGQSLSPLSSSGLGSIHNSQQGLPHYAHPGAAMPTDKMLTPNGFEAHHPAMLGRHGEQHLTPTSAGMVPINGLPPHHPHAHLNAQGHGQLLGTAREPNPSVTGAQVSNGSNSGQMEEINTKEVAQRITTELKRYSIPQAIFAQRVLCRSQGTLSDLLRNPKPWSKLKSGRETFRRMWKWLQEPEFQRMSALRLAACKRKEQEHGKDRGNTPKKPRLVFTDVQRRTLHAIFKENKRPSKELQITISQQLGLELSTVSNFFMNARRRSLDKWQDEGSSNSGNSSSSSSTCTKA

SMILES | outcome [1] | outcome [2] | outcome [3] | outcome [4] | outcome [5] | outcome [6] | outcome [7] | outcome [8] | outcome [9] | outcome [10] | AC50 [8] | AC50 [9] | AC50 [10]
CCCCNS(=O)(=O)c1ccccc1 | inactive | inactive | inactive | inactive | inactive | inactive | inactive | inactive | inactive | – | – | – | –
NNS(=O)(=O)c1ccc(Oc2ccc(S(=O)(=O)NN)cc2)cc1 | inactive | inactive | – | inactive | inactive | inactive | inactive | inactive | inactive | inactive | – | – | –
CC1(C)CCC[C@]2(C)[C@H]3CC(=O)O[C@]3(C)CC[C@@H]12 | inactive | inactive | inactive | inactive | inactive | inactive | inactive | inactive | inactive | – | – | – | –
CCC(C)C(=O)OC (stereo not drawn) | inactive | inactive | inactive | inactive | inactive | inactive | inactive | inactive | inactive | – | – | – | –
CCCCC1C(=O)N(c2ccccc2)N(c2ccccc2)C1=O | inactive | inactive | inactive | inactive | inactive | inactive | inactive | inactive | inactive | – | – | – | –
CC(C=O)c1ccccc1 (stereo not drawn) | inactive | inactive | – | inactive | inactive | inactive | inactive | inactive | inactive | inactive | – | – | –
COc1ccc(-c2coc3cc(O)cc(O)c3c2=O)cc1 | inactive | – | inactive | inactive | inactive | inactive | inactive | – | – | inactive | 174 µM (active) | 138 µM (active) | –
Oc1ccc(/C=C/c2cc(O)cc(O)c2)cc1 | inactive | inactive | – | – | inactive | – | inactive | inactive | inactive | – | – | – | 100 µM (active)
C=C(C)C(=O)OCCCCCCCCCCCC | inactive | – | inactive | inactive | inactive | inactive | inactive | inactive | inactive | inactive | – | – | –
Cc1ccc([N+](=O)[O-])cc1N | inactive | inactive | – | inactive | inactive | – | inactive | inactive | inactive | inactive | – | – | –
CO[Si](CCCS)(OC)OC | inactive | inactive | – | inactive | inactive | inactive | inactive | inactive | inactive | – | – | – | –
O=C(Oc1ccccc1)c1ccccc1O | inactive | – | inactive | inactive | inactive | inactive | inactive | inactive | inactive | inactive | – | – | –
Cc1c(O)cccc1O | inactive | inactive | – | – | inactive | inactive | inactive | inactive | inactive | inactive | – | – | –
CCC[Si](OC)(OC)OC | inactive | inactive | – | inactive | inactive | inactive | inactive | inactive | inactive | – | – | – | –
CC(=O)/C=C/C1C(C)=CCCC1(C)C (stereo not drawn) | inactive | inactive | – | inactive | inactive | – | inactive | inactive | inactive | inactive | – | – | –
